Compound activity from PubChem.
Hits are enriched below; roughly 19% of the tested compounds scored in any of these assays.
TDP1 cell CPT = growth inhibition of DT40 Tdp1-/-;hTDP1 cells with camptothecin (screen for TDP1 inhibitors); 420,000 tested, 12% active; Potency, µM (titrated, usually from 46.2 µM), without a hit: top-dose activity change, negative = growth inhibition, most hits filed as inhibitors; AID 686979; chicken DT40 Tdp1-/-;hTDP1 cells + 20 nM CPT, ATP luminescence, 48 h; further: potency means the concentration at half of the fitted maximal effect; nearly all actives have a fitted effect of over 55% in size
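Chicken DT40 Tdp1-/- cells complemented with human TDP1, 400 cells/well, exposed to compounds plus 20 nM camptothecin for at least 48 h at 37 C; viability read as ATP content by CellTiter-Glo luminescence.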
DT40 TDP1 no CPT = qHTS for Inhibitors of human tyrosyl-DNA phosphodiesterase 1 (TDP1): qHTS in cells in absence of CPT; Potency, µM (series often up to 46.2 µM), for the others: top-dose activity change, negative = growth inhibition, usual class: inhibitors; 420,000 tested, 15% active; DT40 Tdp1-/- hTDP1 cells, no CPT, ATP luminescence, 48 h; further: potency means the concentration at half of the fitted maximal effect; nearly all actives have a fitted effect of over 55% in size
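Luminescent ATP content (CellTiter-Glo) served as the growth readout. Knockout chicken DT40 cells expressing human TDP1 were exposed to compounds without camptothecin for a minimum 48 hr at 37 °C.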
HT1080-NT tox = kills 2HG-producing HT-1080-NT fibrosarcoma cells; HT-1080-NT fibrosarcoma viability, CellTiter-Glo ATP luminescence, 48 h; Potency, µM (titrated, usually from 46.1 µM), for the others: at the highest dose activity, negative = less viability, usual class: cytotoxic; 360,000 tested, 1.6% active; AID 686970;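 further: NT is the 2HG producing partner of a matched IDH1 knockdown line; potency means the concentration at half of the fitted maximal effect; 0% = DMSO-treated cells and -100% = media-only wells without cells; nearly all actives have a fitted effect of over 55% in size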
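Viability of the 2HG-overproducing fibrosarcoma line after 48 hours of compound exposure at 37 degrees C was determined by luminescence with CellTiter-Glo, and concentration-effect curves were then fitted and categorized.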
IL-1B inflam inh = inhibitors of inflammasome signaling (IL-1 beta secretion); THP-1 LPS/ATP IL-1B secretion, AlphaLISA, 16 h; stronger effect = lower value; activity change, % at 57.5 µM; 360,000 tested, 4.7% active; AID 743279; in the data active means activity change below about -50%; inconclusive means mostly about -30% to -49%
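Secreted IL-1B measured by AlphaLISA bead assay after 16 h compound exposure of THP-1 cells; compounds (final up to 57.5 uM) added 1 h before LPS (250 ng/mL) and ATP (1.25 mM) stimulation; lower signal means less secretion.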
HT1080 IDH1KD tx = kills HT-1080 cells with IDH1 knockdown | HT-1080 IDH1 knockdown viability, ATP luminescence, 48 h | Potency, µM (series often up to 46.1 µM), without a hit: at the top dose activity, negative = toxicity, most hits filed as cytotoxic | 360,000 tested, 2% active | AID 686971;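 further: potency means the concentration at half of the fitted maximal effect; 0% = DMSO wells and -100% = cell-free medium wells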
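Knockdown cells (IDH1KD HT-1080) received compounds 2 h after plating at 750 cells/well and were kept 48 h at 37 °C in 5% FBS RPMI. A CellTiter-Glo luminescence read gave % activity for curve fitting.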
* marks the source's active call; other numbers are inactive results; ? = inconclusive; nt = no result shown; [ ] = dose if it differs, or a comment. Unless noted, the call rests on the fitted dose curve; in most records, active means well fitted curve in the direction sought with a large enough effect; inconclusive means small, poorly fitted or top-dose-only effect, or another doubt; inactive means no such curve, though single readings can be large; an effect the other way counts as inactive or inconclusive. Unless noted, on the % scale 0 is the no-effect control and ±100 the full control effect.

SMILES | TDP1 cell CPT | DT40 TDP1 no CPT | HT1080-NT tox | IL-1B inflam inh | HT1080 IDH1KD tx
CC(C)[C@H]1CN=C2N(C[C@H](C)NC(=O)CCC3CCCCC3)[C@H](Cc3ccc(O)cc3)CN21 | 6.5µM* | 6.5µM* | -22% | 0 | ?
CC(C)(C)OC(=O)n1cc(CCO)c2ccccc21 | -19% | -20% | 6% | 32 | 2%
O=C(Cn1c(SCc2cccc(F)c2)nc2cccnc21)Nc1ccc(F)c(Cl)c1 | 26µM* | 15µM* | nt | nt | nt
O=C(NCCN1CCN(C(=O)c2cccc(Br)c2)CC1)C(=O)Nc1ccc(Br)cc1 | 13µM* | 26µM* | -16% | -19 | -17%
O=c1c2ccccc2c(-c2ccc(O)cc2)nn1-c1cccc(C(F)(F)F)c1 | 15µM* | 15µM* | ? | -98* | 21µM*
Cc1ccc(CN2CCCn3nc(C(=O)NCCN(C)C)cc3C2=O)cc1 | -3% | 0% | nt | nt | nt
CCOC(=O)N1CCN(C(=O)c2ccc3c(c2)N=C(C)c2cc(Cl)ccc2S3)CC1 | ? | 12µM* | 25% | -10 | 2%
COc1cc(C(=O)NCCOc2cc(C)cc(C)c2)c(Br)c(OC)c1OC | 16µM* | ? | ? | 11 | -21%[9.24 µM]
O=C(CCCSc1ccc(Cl)cc1)Nc1cc(S(=O)(=O)N2CCOCC2)ccc1O | 18µM* | 23µM* | -9% | 28 | -6%
N#CC(C#N)=C1C=CC=CN1/C(=C\c1ccco1)C(=O)c1ccc(-c2ccccc2)cc1 | 0.92µM* | 0.58µM* | ? | -67* | ?
CC(=O)Oc1ccc2c(=O)c(-c3ccccc3)coc2c1 | 3% | ? | -2% | -22 | -20%
c1cncc(-c2nc(NCCN3CCOCC3)c3ccccc3n2)c1 | -7% | ? | nt | nt | nt
Cc1cc(OCc2cccc(Cl)c2)c(C)cc1CN1CCOCC1 | 18µM* | ? | -6% | -1 | -21%
COc1ncccc1C(=O)N1CCCC(C(=O)Nc2cccc(-c3ccc(F)cc3)c2)C1 (stereo unspecified) | 21µM* | 12µM* | -5% | 4 | -9%
CC(=O)N1CCSc2ccc(S(=O)(=O)NCCc3cccc(C)c3)cc21 | 21µM* | 10µM* | -17% | -80* | -15%
CCN(C(=O)COC(=O)CCOc1ccccc1C)c1c(N)n(Cc2ccccc2)c(=O)[nH]c1=O | -25% | -17% | -2% | -13 | 1%
CCCc1nc2ccccc2n1Cc1ccccc1OC | 2% | ? | ? | -9 | -2%
CCOc1ccc(CCNC(=O)c2cc3cccc4c3n2CCS4)cc1 | 9.2µM* | ? | nt | nt | nt
O=C(CSC1=Nc2ccccc2C2CC=NN12)Nc1ccc(F)cc1Cl (stereo unspecified) | ? | ? | -6% | -2 | -8%
Cc1ccccc1C(=O)NC(=S)Nc1cccc(NC(=O)C(C)C)c1 | -4% | ? | -2% | -3 | 12%
NC(=O)CSc1nnc(-c2ccccc2F)n1C1CC1 | 9% | 2% | 5% | -12 | 1%
CCC1Nc2ncnc(N3CCN(c4ccccc4)CC3)c2N(Cc2ccc(Br)cc2)C1=O (stereo unspecified) | 21µM* | ? | -1% | ? | -3%
O=C(CCC1CCCC1)N1CCC(N2CCCCCC2)CC1 | -12% | -2% | 12% | 9 | 1%
COC(=O)[C@@]12C[C@@H](CC(=O)NCc3ccc(OC)c(OC)c3)C(=O)N(Cc3ccccc3)C1=CCC(C)(C)C2 | 18µM* | ? | -10% | -18 | -10%
COc1ccc(NC(=O)CN(C)S(=O)(=O)c2ccc(Cl)cc2)cn1 | -4% | -30% | 12% | 14 | 15%
SMILES | TDP1 cell CPT | DT40 TDP1 no CPT | HT1080-NT tox | IL-1B inflam inh | HT1080 IDH1KD tx
COc1cc(NC(=O)Nc2cccc(C(C)=O)c2)cc(OC)c1OC | 1% | -12% | ? | -1 | 4%
Cc1cc(OCC(=O)NNC(=O)c2cnccn2)cc(C)c1Cl | 10µM* | 5.8µM* | ? | 46 | ?
Cc1cc(OCC(O)CN2CCN(c3ccccn3)CC2)cc(C)c1Cl (stereo unspecified) | ? | ? | 16µM* | -69* | ?
Cc1cccc(C(O)(C(=O)NNc2ccc3ccccc3n2)c2cccc(C)c2)c1 | 6.5µM* | 6.5µM* | ? | 22 | ?
Cc1ccc(CN2CCN(/N=C/c3cccs3)CC2)cc1 | -17% | -14% | 9% | 14 | 5%
C#CCOCCOCCOCCNc1nc(N2CCOCC2)nc(N2CCN(C(=O)CCCCCCCCCCNC(=O)[C@@H](CCC(=O)O)n3cc(CCCCCN)nn3)CC2)n1 | 2% | 13% | 8% | 13 | 16%
O=[N+]([O-])c1ccc2ncnc(N3CCN(Cc4ccc5c(c4)OCO5)CC3)c2c1 | 13µM* | 9.2µM* | -17% | 27 | -15%
CC(=O)Nc1ccc(S(=O)(=O)Nc2cc(C)c(-n3nc4ccccc4n3)cc2O)cc1 | ? | ? | -8% | 7 | -24%
COc1ccc(CC(=O)N2CCN(c3ccccc3OC)CC2)cc1 | 7% | -17% | 18% | -1 | 2%
COc1ccc(-n2nc3c(c2NC(=O)c2ccc(Br)o2)CS(=O)(=O)C3)cc1 | 1% | 23% | -4% | 10 | -18%
CCOC(=O)c1ccc(-n2c(C)ccc2C)cc1 | -11% | -5% | -3% | -14 | 2%
CC(OC(=O)C1CCCC1)C(=O)Nc1ncc(Cl)cc1Cl (stereo unspecified) | 0% | 13% | 9% | -17 | 2%
O=c1c2ccccc2c2ccccc2c(=O)n1Cc1ccco1 | -28% | -11% | 17% | -4 | 20%
Cc1cccc([C@@H]2C[C@H]3CN(Cc4cccc(Cl)c4)C(=O)[C@]34CCCN24)n1 | ? | ? | 2% | -14 | -3%
O=C(NC1=C(NC2CCS(=O)(=O)C2)C(=O)c2ccccc2C1=O)c1ccccc1 (stereo unspecified) | 2.1µM* | 2.3µM* | 15µM* | -93* | 18µM*
COc1ccc(NS(=O)(=O)c2c(F)cc(F)c(Cl)c2F)cc1S(=O)(=O)N1CCCCC1 | 2% | -4% | -7% | -53* | -3%
COc1ccc(NC(=O)CSC2=Nc3ccccc3C3=NC(Cc4ccccc4)C(=O)N23)cc1 (stereo unspecified) | ? | 21µM* | nt | nt | nt
CCOC(=O)c1cccc(NC(=O)c2cc3cc4ccc(C)cc4nc3s2)c1 | 15µM* | 15µM* | nt | nt | nt
CCCCN(CCCC)CC(O)COc1ccccc1C(=O)Nc1ccccc1 (stereo unspecified) | ? | ? | ? | -96* | ?
COc1ccccc1CN(C)C(=O)c1cc(C)nc2ccccc12 | 16µM* | 16µM* | -2% | 29 | -2%
O=C(NCCc1ccccc1)C1CCC(CNS(=O)(=O)c2cccc3cccnc23)CC1 (stereo unspecified) | 16µM* | 23µM* | -4% | -15 | -11%
CCc1ccc2occ(CC(=O)Nc3sc4c(c3C(=O)OC)CCC4)c2c1 | 13µM* | 18µM* | nt | nt | nt
